S1P2 antag: human S1P2 receptor antagonists, primary screen, cell-based. cell-based S1P2 antagonist assay, inhibition at 5 uM. inhibition, % at 5 µM. 0.21% of 97,000 active. AID 736, 2007; in the data active = inhibition above about 45%;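 note: CRE beta-lactamase reporter cells expressing human S1P2 stimulated with S1P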
S1P2 agonist: S1P2 receptor agonists, primary screen, cell-based | Sphingosine 1-phosphate receptor 2 (Homo sapiens), O95136 | activation, % at 4.5 µM | S1P2-expressing cell line, agonist reporter read-out | 0.46% of 97,000 active | AID 729, 2007; in the data active = activation above about 16%
GALR2 blocker: GALR2 antagonists in receptor-expressing cells, primary screen; Galanin receptor type 2 (Homo sapiens), O43603; antagonist mode; inhibition, % at 4 µM; 0.39% of 140,000 active; in the data active = inhibition above about 27%;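 note: cells stimulated with galanin 1-16 at roughly its EC80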
Target sequence (O43603 whole entry, looked up): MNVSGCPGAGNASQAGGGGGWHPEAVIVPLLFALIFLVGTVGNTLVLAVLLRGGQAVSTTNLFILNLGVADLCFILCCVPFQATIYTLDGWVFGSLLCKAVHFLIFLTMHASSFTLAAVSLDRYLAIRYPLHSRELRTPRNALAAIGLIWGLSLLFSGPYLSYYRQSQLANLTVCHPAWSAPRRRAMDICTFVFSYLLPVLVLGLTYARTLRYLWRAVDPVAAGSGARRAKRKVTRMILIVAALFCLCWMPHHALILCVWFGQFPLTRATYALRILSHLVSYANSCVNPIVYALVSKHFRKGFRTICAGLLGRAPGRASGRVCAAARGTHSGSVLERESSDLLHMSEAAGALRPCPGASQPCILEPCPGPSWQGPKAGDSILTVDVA
GALR2 agonist: GALR2 receptor agonists, primary screen, cell-based | Galanin receptor type 2 (Homo sapiens), O43603 | GALR2-expressing cells, agonist activation read-out | activation, % (test concentration not listed) | 0.48% of 140,000 active | AID 803, 2007; in the data active = activation above about 5%, passing the limit was not always enough
hDAT+cocaine: changed hDAT dopamine uptake under cocaine IC80, either direction, primary screen, cocaine antagonist project, cell-based, LLC-PK1 hDAT, [14C]-dopamine uptake, MLSMR; Sodium-dependent dopamine transporter (Homo sapiens), Q01959; LLC-PK1 hDAT cells, [14C]-dopamine uptake with cocaine IC80; actives deviate in either direction; B-score at 10 µM; 1.3% of 110,000 active; AID 449768, 2010;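 active = Z score or B-score, a plate-position-corrected score, falls beyond the plate's 99.7% confidence bounds, in either direction; inactive = both scores lie inside the 99.7% bounds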
A number is an active result; - = inactive; . = no result shown. Only some compounds are listed: those with a hit (about 2.1% of all), similar ones and a draw of the others.

SMILES	S1P2 antag	S1P2 agonist	GALR2 blocker	GALR2 agonist	hDAT+cocaine
Cc1ccc(C)c(NC(=S)NC(NC(=O)Cc2cccc3ccccc23)C(Cl)(Cl)Cl)c1 (configuration not stated)	-	26	-	-	-
O=C(O)Cc1ccc(C(=O)c2ccccc2F)s1	-	-	-	-	-
O=C(N/N=C\c1cc(Cl)ccc1O)c1ccc(S(=O)(=O)N2CCCCC2)cc1	.	.	-	6.9	.
COc1cc2c(cc1OC)-c1cc(N3CCCCCC3)nc(=O)n1CC2	-	36	-	-	-
O=C(NCCc1nc(-c2ccccc2)no1)c1ccco1	.	.	.	.	-
COc1cc2c(cc1OC)-c1cc(N3CCCc4ccccc43)nc(=O)n1CC2	-	41	-	-	-
O=C1c2cccc3c(N4CCCCC4)ccc(c23)C(=O)N1c1ccc(Cl)cn1	51	-	-	-	.
O=c1c(Sc2ccccc2)c(C(F)(F)F)[nH]n1-c1ccccc1	-	-	-	-	-2.2
COC(=O)NC(NC(=S)Nc1ccc([N+](=O)[O-])cc1)C(Cl)(Cl)Cl (configuration not stated)	-	-	-	-	-2.8
O=S1(=O)CCOC[C@H](Cc2ccccc2)N1Cc1ccc(Cl)cc1	.	.	.	.	-
COc1cc(OC)c2ccc(=O)oc2c1C(CCN1CCCC1)c1ccc2c(c1)OCO2 (configuration not stated)	.	.	.	.	1.1
CCOCCN1CCN(c2c(C)c(C)nc3cc(-c4cc(OC)cc(OC)c4)nn23)CC1	-	-	-	-	2.52
O=C(NCc1nc2ccccc2[nH]1)C1=C[C@@H](c2ccccc2)C[C@@H](OCCCCO)O1	.	.	.	.	3.15
Cc1ccc(C2CC(c3ccccc3)=NN2c2ccccc2)o1 (configuration not stated)	.	.	-	7.1	.
CCC(=O)Nc1c(-c2ccc(OC)cc2)c(=O)c2ccccc2n1C	-	-	-	-	-9.1
COc1cc2cc(CN(Cc3cccs3)C(=S)Nc3ccccc3)c(=O)[nH]c2cc1OC	.	.	-	-	.
O=C1CCC2(C(=O)O)Sc3ccccc3N12 (configuration not stated)	-	-	-	-	-
CC(=O)N(Cc1ccc(F)cc1)C1=C(NCc2ccccc2)C(=O)c2ccccc2C1=O	-	-	-	-	-4.3
COc1ccccc1C1C(C#N)=C(N)N(c2cccnc2)C2=C1C(=O)CC(C)(C)C2 (configuration not stated)	-	-	-	-	-
O=S(=O)(/N=C(/c1ccc(Cl)cc1)N1CCOCC1)c1ccc(Cl)cc1	-	-	-	-	2.03
CN1/C(=C/C2CC(=O)N(c3ccc([N+](=O)[O-])cc3)C2=O)C(C)(C)c2ccccc21 (configuration not stated)	-	-	-	-	2.9
CC(=O)Nc1cccc(NS(=O)(=O)Cc2ccc(Cl)cc2)c1	-	-	-	-	-
CCCN(CCC)C(=O)CC(c1ccccc1)c1cc(C)ccc1O (configuration not stated)	-	-	-	-	2.5
COc1ccc(S(=O)(=O)N2CCCCCC2)cc1	-	-	-	-	-
O=C(NC(=O)c1cccc(OC(F)(F)C(F)F)c1)OC1CCS(=O)(=O)C1 (configuration not stated)	.	.	-	5.7	-
SMILES	S1P2 antag	S1P2 agonist	GALR2 blocker	GALR2 agonist	hDAT+cocaine
CCOC(=O)c1c(C)n(C)c2ccc(OCC(O)Cn3c(C)nc4ccccc43)cc12 (configuration not stated)	-	-	-	-	2
O=C(Nc1cccnc1)C1(c2ccc(Cl)cc2)CCCC1	-	-	-	-	-
COc1cc(OC)c2c(-c3ccccc3)cc(=O)oc2c1C(CCN1CCCC1)c1ccc2c(c1)OCO2 (configuration not stated)	.	.	.	.	-
CCC1=C(OC(=O)N(CC)CC)N2C(=O)OC(=NCCc3c[nH]c4ccccc34)[C@]2(Cc2ccccc2)[C@H]2C1=CC[C@H]1C(=O)N(C)C(=O)[C@H]12	.	.	.	.	-
COc1ccc(C(=O)NC(=S)NCc2cccnc2)cc1[N+](=O)[O-]	.	.	-	-	.
Cc1nc2ncnn2c(N2CCN(C(c3ccccc3)c3ccccc3)CC2)c1C	-	-	-	-	3.2
COc1ccc(CCN2C(=O)c3[nH]nc(-c4ccccc4O)c3C2c2cccc(O)c2)cc1OC (configuration not stated)	-	-	-	-	2.71
Cc1sc2ncnc(OCC(=O)NCC3CCCO3)c2c1C (configuration not stated)	-	-	-	-	-3.3
COc1ccc(OC)c(N(CC(=O)N2CCc3ccccc3C2)S(C)(=O)=O)c1	-	-	-	-	-
Cc1ccccc1N1CCN(C(=O)c2ccccc2NC(=O)C2CC=CCC2C(=O)O)CC1 (configuration not stated)	-	-	-	-	2.1
Oc1cc2c(cc1O)C1c3ccc(O)c(O)c3OCC1(O)C2 (configuration not stated)	.	.	.	.	-
CCc1ccc(NC(=O)C(=O)N/N=C(\C)CC(=O)Nc2ccccn2)cc1	.	.	-	-	.
Cc1ccc2c(CC(=O)OCc3csc(C)n3)coc2c1	-	-	-	-	-7.4
CCCOC(=O)Cc1n[nH]c(=O)[nH]c1=O	-	-	-	-	-2.2
C#Cc1ccc2c(c1)COc1c3ccccc3nn1-2	.	.	.	.	-
Cc1ccc(SCC(=O)Nc2ccc(N3CCN(C)CC3)c(F)c2)cc1	-	-	-	7.8	.
Cc1ccc(-c2nc(Nc3ccccc3)n[nH]2)cc1	-	-	-	-	-3
Cc1ccc(NC(=O)c2ccc(COc3ccc4c(c3)CCC4)cc2)c(C)c1	.	.	-	-	.
O=C(Nc1c(C(=O)O)[nH]c2ccccc12)NC1CCCCC1	-	-	-	-	-2.06
COC(=O)C(NNc1ccccc1C)(NC(=O)c1ccc(F)cc1)C(F)(F)F (configuration not stated)	-	-	-	-	-
CCSc1nnc(NC(=O)C(C)Sc2nc3ccccc3[nH]2)s1 (configuration not stated)	.	.	-	-	.
O=C(CNC(=O)c1cnccn1)Nc1ccc(F)c(F)c1F	-	-	-	-	-
CCCCOc1ccc(-c2c(C#N)c(N)nc(SCC(N)=O)c2C#N)cc1	-	-	-	-	-2.3
COc1cccc(NC(=S)N2CCC(N(C)CC3CCCO3)CC2)c1 (configuration not stated)	.	.	-	-	.
O=C(Cn1nnc(-c2ccc(CN3CCOCC3)cc2)n1)Nc1nc(-c2ccccc2)cs1	-	-	-	-	-9.6
SMILES	S1P2 antag	S1P2 agonist	GALR2 blocker	GALR2 agonist	hDAT+cocaine
COc1cc(CNCCc2c[nH]c3ccccc23)ccc1OCc1ccccc1F	-	-	-	-	2.5
Cn1c(-c2sccc2OCc2ccccc2)n[nH]c1=S	-	-	-	-	-10
CC(=O)c1cn(S(=O)(=O)c2ccccc2)c2ccccc12	.	.	-	-	.
Cc1ccc(N2CCN(C(=O)c3ccccc3NC(=O)C3CC=CCC3C(=O)O)CC2)cc1 (configuration not stated)	-	-	-	-	-
CN1CCN(CC(=O)Nc2nc(-c3ccccc3)cs2)CC1	-	-	-	-	.
CC(=O)c1ccc(NS(=O)(=O)Cc2ccc(Cl)cc2)cc1	-	-	-	-	3.2
Clc1nc(NCc2cccnc2)nc(N2CCOCC2)n1	-	-	-	-	-
CCN(CC)CCCNc1cc2n(c(=O)n1)CCc1cc(OC)c(OC)cc1-2	-	-	-	-	-

Bioassay records (PubChem)
